A short description of assay [1]: NCI Yeast Anticancer Drug Screen. Data for the rad50 strain (AID 155).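 Note: 0% = growth of vehicle-only cultures of the same strain.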 To be noted: S. cerevisiae rad50 strain growth inhibition; at 50.0 µM; stronger effect = higher value. The method, boiled down:
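DNA repair mutant yeast, compound exposure, growth read-out; inhibition is taken relative to vehicle.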

The nature of assay [2]: NCI Yeast Anticancer Drug Screen. Data for the mec2-1 strain (AID 157). To be noted: S. cerevisiae mec2-1 strain, at 50.0 µM, stronger effect = higher value. The method, boiled down: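 Cells of the genetically defined mec2-1 yeast strain are incubated with test compound. Inhibition of growth is calculated against vehicle-treated controls.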
A short description of assay [3]: NCI Yeast Anticancer Drug Screen. Data for the sgs1 mgt1 strain (AID 161).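 Note: 0% = growth of cultures given vehicle only.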 To be noted: S. cerevisiae sgs1 mgt1 strain, at 50.0 µM, stronger effect = higher value. In short, it runs like this: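 Mutant yeast exposed to compound; growth scored against vehicle-only wells.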
Assay [4] can be described thus: NCI Yeast Anticancer Drug Screen. Data for the cln2 rad14 strain (AID 165).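 Note: 0% = growth equal to vehicle treated cultures.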 To be noted: S. cerevisiae cln2 rad14 strain, at 50.0 µM, stronger effect = higher value. In short, it runs like this:
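The screen exposed genetically defined yeast (cln2 rad14) to test compounds and scored growth inhibition relative to vehicle-treated controls.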

A short description of assay [5]: NCI Yeast Anticancer Drug Screen. Data for the bub3 strain (AID 167). Conditions: S. cerevisiae bub3 mutant strain, at 50.0 µM, stronger effect = higher value. In short, it runs like this: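 In this screen, a yeast mutant lacking normal mitotic checkpoint function is challenged with compound. Relative growth versus vehicle gives the inhibition value.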
Assay [6] in a line: NCI Yeast Anticancer Drug Screen. Data for the mlh1 rad18 strain (AID 175). Conditions: S. cerevisiae mlh1 rad18 strain growth inhibition; at 50.0 µM; stronger effect = higher value. In short, it runs like this:
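Compound-treated yeast growth, normalised to vehicle controls. Strain bears defined DNA repair mutations.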

About 79,000 compounds went through this panel and 15% of them were active in at least one assay; those are over-represented in the sample as a whole. A number with no mark means an inactive call. Active and inactive are the calls of the source. Cut-off read from the data, not from the text of the source: active = growth inhibition above about 70%; inactive = the rest.

For `CCCCC1(C(=O)NC(=Nc2ccccc2)Nc2ccccc2)CCOC1=O` (stereo unspecified), the growth inhibition in assay [1] was 4.3%; in assay [2] it was 8.15%; in assay [3], -2.55%; in assay [4] it was -11.9%; in assay [5], -2.95%; in assay [6] it was 4.9%.
Take `CCCCCCCC/C=C\CCCCCCCC(=O)NCCN1CCCCC1`: the growth inhibition in assay [1] was 99% (active); in assay [2], 99.5% (active); in assay [3], 99.6% (active); in assay [4] it was 97.8% (active); in assay [5] it was 99% (active); in assay [6], 99.2% (active).
On to `Cc1nc2c(c(-c3ccccc3)n1)Cc1ccccc1O2`, for which the growth inhibition in assay [1] was -4.05%; in assay [2] it was -12.4%; in assay [3], 7.55%; in assay [4], -10.5%; in assay [5], 25.8%; in assay [6], 0%.
On to `O=C(c1ccccc1)[n+]1ccc2ccccc2c1`, for which the growth inhibition in assay [1] is -19.1%; in assay [2] it was -21.2%; in assay [3] it was -4.35%; in assay [4], 0.45%; in assay [5], -6.25%; in assay [6], -13.1%.
Turning to `CNc1nc(N(C)C)nc(N(C)C)n1`, the growth inhibition in assay [1] is 25.2%; in assay [2], 16.9%; in assay [3], 15.6%; in assay [4], 28.9%; in assay [5], 26.8%; in assay [6], 26.6%.
In the case of `CCC1=C(CC2NCCc3ccccc32)CC2c3cc(OC)c(OC)cc3CCN2C1` (stereo unspecified), the growth inhibition was -9.9% in assay [1]; -12.1% in assay [2]; -14.7% in assay [3]; 3.9% in assay [4]; -28% in assay [5]; -11.1% in assay [6].
As to `CS(=O)(=O)CC1=NC(=N)N=C1CS(C)(=O)=O`, the growth inhibition in assay [1] is 6.05%; in assay [2] it was -14.9%; in assay [3] it was -8.95%; in assay [4], -4.85%; in assay [5], -29.8%; in assay [6], 2.1%.
As for `O=C(Nc1ccc(Cl)cc1)OCC#CCOC(=O)Nc1ccc(Cl)cc1`, the growth inhibition in assay [1] is 5.8%; in assay [2], -2.75%; in assay [3] it was -6.3%; in assay [4], -2.05%; in assay [5], -0.35%; in assay [6], 2.1%.
As to `CC(=O)CCc1ccc(Cl)cc1`, the growth inhibition in assay [1] is -21.6%; in assay [2], -3.55%; in assay [3], -1%; in assay [4], 3.1%; in assay [5], 5.4%; in assay [6] it was -4.4%.
As for `COc1ccc(C2C(Cl)C(=O)N2n2cnc3ccccc3c2=O)cc1OC` (stereo unspecified), the growth inhibition in assay [1] is -20.7%; in assay [2], -0.35%; in assay [3] it was 0.1%; in assay [4], 8.9%; in assay [5], -10.9%; in assay [6], -21.6%.
For `Clc1ccc(-c2nc3ccccc3cc2N2CCOCC2)cc1`, the growth inhibition is 70.5% (active) in assay [1]; 52% in assay [2]; 47.9% in assay [3]; 49.7% in assay [4]; 39.5% in assay [5]; 82.5% (active) in assay [6].
For the molecule `O=P(c1ccccc1)(c1ccccc1)C(O)c1ccc(F)cc1` (stereo unspecified), the growth inhibition in assay [1] was -11.6%; in assay [2] it was -14.7%; in assay [3], 7.4%; in assay [4], 2.1%; in assay [5], 1.4%; in assay [6] it was -7.25%.
In the case of `CC(=O)NC(C(=O)Nc1ccccc1)=C(C)C`, the growth inhibition in assay [1] was -7.45%; in assay [2], -7.9%; in assay [3] it was -11.8%; in assay [4], -11.5%; in assay [5] it was 5.25%; in assay [6], 0.8%.
For `O=C(OCc1ccccc1)c1ccc(NCc2cc(O)ccc2O)cc1`, the growth inhibition is 88.7% (active) in assay [1]; 90.7% (active) in assay [2]; 89.7% (active) in assay [3]; 89.6% (active) in assay [4]; 88% (active) in assay [5]; 92.2% (active) in assay [6].
For the molecule `O=C(/C=C/c1ccncc1)c1ccccc1`, the growth inhibition in assay [1] is 0.4%; in assay [2] it was -9.3%; in assay [3], -1.85%; in assay [4] it was 11.9%; in assay [5], -12.9%; in assay [6], 1.75%.
Consider `O=C(O)c1cc(C2CC2)nc2ccccc12`, for which the growth inhibition was -1% in assay [1]; 1.6% in assay [2]; 0.55% in assay [3]; -0.95% in assay [4]; -14.6% in assay [5]; 24.6% in assay [6].
For the molecule `CC1CCCCC12COC(O)CO2` (stereo unspecified), the growth inhibition in assay [1] is -22.5%; in assay [2] it was -23.4%; in assay [3] it was -19.1%; in assay [4] it was -11.7%; in assay [5], -24.1%; in assay [6], -31.9%.
Turning to `CCCCCCCCS(=O)(=O)N(C)C`, the growth inhibition in assay [1] is -18.6%; in assay [2] it was -24.9%; in assay [3], 0.4%; in assay [4], -28.3%; in assay [5] it was -31.1%; in assay [6], -15.2%.
For the molecule `COC(=O)C1C(O)C(C)C(OC(C)=O)C(C)/C=C\C=C(C)C(=O)Nc2c(C)c(OC(C)=O)c3c(c2O)C(=O)C(C)=C2OCOC(=C23)C(C)=CC(C)(O)C(O)C(C)C1O` (stereo unspecified), the growth inhibition in assay [1] is 3.25%; in assay [2], -18.8%; in assay [3], 15.7%; in assay [4] it was 3.35%; in assay [5] it was 26.8%; in assay [6], 20.9%.
Take `O=C(NCc1ccncc1)Nc1ccc(Cc2ccc(NC(=O)NCc3ccncc3)cc2)cc1`: the growth inhibition is -8.05% in assay [1]; -19.1% in assay [2]; 0.2% in assay [3]; 15.3% in assay [4]; 3.5% in assay [5]; 4.25% in assay [6].
`Cc1ccc(-c2ccno2)cc1`: the growth inhibition in assay [1] is 1.7%; in assay [2], 3.15%; in assay [3], 1.25%; in assay [4], -14.3%; in assay [5], -8.3%; in assay [6] it was 2.25%.
